According to PubChem BioAssay (EPA / NIEHS):
Where “and” joins values, the source holds several entries; their conditions need not be identical. Identical values can stand only once. Inconclusive results are not listed. More than one record can exist for a structure, and the calls need not agree. Calls of active or inactive are those of the source. The calls were made as follows, unless noted: active = hit-call score of the fitted dose curve at least 0.9, where 1 is the maximum; inactive = score below 0.9.

What was measured:
[1] = read-out: Intercellular Adhesion Molecule 1 (ICAM1), ICAM1 (gene 3383); assay: BSK_hDFCGF_ICAM1: BioMAP Diversity Plus: hDFCGF Assay for Intercellular Adhesion Molecule 1 (ICAM1) Biomarker Activity (AID 2284287); details: primary human foreskin fibroblasts
In short: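 ICAM-1 ELISA readout 24 h after dosing, DMSO as baseline, in human dermal foreskin fibroblast cultures. Cytotoxicity checked in parallel wells by SRB staining (0.1% SRB, 10% TCA fixation, 560 nm).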

[2] = read-out: CD40, CD40 (gene 958); assay: BSK_IMphg_CD40: BioMAP Diversity Plus: IMphg Assay for CD40 Biomarker Activity (AID 2284288); details: primary human endothelial cells with macrophages
In short: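 ELISA read-out of cell-surface CD40 at 24 h in human venular endothelial cell/macrophage co-cultures. Activity fitted in the positive direction against DMSO; parallel SRB staining (560 nm) gauges overt cytotoxicity.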

[3] = read-out: TIMP metallopeptidase inhibitor 2 (TIMP2), TIMP2 (gene 7077); assay: BSK_hDFCGF_TIMP2: BioMAP Diversity Plus: hDFCGF Assay for TIMP metallopeptidase inhibitor 2 (TIMP2) Biomarker Activity (AID 2284289); details: primary human foreskin fibroblasts
In short: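 Primary human foreskin fibroblasts in the hDFCGF system, dosed for 24 h; TIMP-2 level measured by ELISA, fitted in the positive direction against DMSO; cytotoxicity checked in parallel by sulforhodamine B total protein staining.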

[4] = read-out: Interleukin-1 alpha (IL1a), IL1A (gene 3552); assay: BSK_IMphg_IL1a: BioMAP Diversity Plus: IMphg Assay for Interleukin-1 alpha (IL1a) Biomarker Activity (AID 2284290); details: primary human endothelial cells with macrophages
In short: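 IL-1α is quantified by ELISA at 24 h in the endothelial/macrophage IMphg co-culture, with gain of signal fitted relative to DMSO. Parallel SRB total-protein staining flags overt toxicity.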

[5] = read-out: E-selectin (Homo sapiens) (UniProt P16581); assay: BSK_IMphg_ESelectin: BioMAP Diversity Plus: IMphg Assay for Eselectin Biomarker Activity (AID 2284291); details: primary human endothelial cells with macrophages
In short: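 Analysed against DMSO baseline in the positive fitting direction, this endpoint is an ELISA read of E-selectin. It comes from human venular endothelial cells co-cultured with macrophages, sampled 24 h post-dose.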

[6] = BSK_IMphg_SRB: Viability Assessment in the BioMAP Diversity Plus: IMphg Assay (AID 2284292); details: primary human endothelial cells with macrophages;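 also: measured one day after compound addition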
In short: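 SRB viability endpoint: cultures of human endothelial cells plus macrophages fixed with 10% TCA, stained with 0.1% SRB, read at 560 nm 24 h post-dosing. Only gain-of-signal fitted, relative to DMSO.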

[7] = read-out: Macrophage colony-stimulating factor (MCSF), CSF1 (gene 1435); assay: BSK_IMphg_MCSF: BioMAP Diversity Plus: IMphg Assay for Macrophage colony-stimulating factor (MCSF) Biomarker Activity (AID 2284293); details: primary human endothelial cells with macrophages
In short: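 M-CSF was measured by ELISA in human venular endothelial cell/macrophage co-cultures dosed for 24 hours. Sulforhodamine B staining of parallel cultures assessed cytotoxicity; data fitted against DMSO baseline.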

[8] = read-out: Interleukin-10 (IL10), IL10 (gene 3586); assay: BSK_IMphg_IL10: BioMAP Diversity Plus: IMphg Assay for Interleukin-10 (IL10) Biomarker Activity (AID 2284294); details: primary human endothelial cells with macrophages
In short: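 IL-10 read by ELISA after 24 h chemical exposure of primary human venular endothelial cell/macrophage cocultures, with DMSO as baseline. Parallel SRB staining (560 nm) gauged overt cytotoxicity.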

[9] = BSK_IMphg_SRB.Mphg: Macrophage Viability Assessment in the BioMAP Diversity Plus: IMphg Assay (AID 2284295); details: primary human endothelial cells with macrophages
In short: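 Cytotoxicity read-out: parallel cultures fixed with 10% TCA, stained with 0.1% sulforhodamine B, read at 560 nm. System combines venular endothelium and macrophages; sampled 24 h post-dosing, fitted positively relative to DMSO control.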

[10] = read-out: Thrombomodulin, THBD (gene 7056); assay: BSK_LPS_Thrombomodulin: BioMAP Diversity Plus: LPS Assay for Thrombomodulin Biomarker Activity (AID 2284296); details: primary human HUVEC with PBMC
In short: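 Thrombomodulin on the surface of LPS-activated endothelial/PBMC co-cultures was quantified by ELISA at 24 hours post-dosing, with DMSO as baseline. Parallel SRB total-protein staining flagged overt cytotoxicity.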

[11] = read-out: CD69, CD69 (gene 969); assay: BSK_LPS_CD69: BioMAP Diversity Plus: LPS Assay for CD69 Biomarker Activity (AID 2284303); details: primary human HUVEC with PBMC
In short: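 CD69 surface levels were read by ELISA after 24 h chemical treatment of an LPS-stimulated HUVEC plus PBMC co-culture; positive-direction fit against DMSO vehicle.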

[12] = IUF_NPC2c_oligodendrocyte_migration_120hr: Leibniz Research Institute for Environmental Medicine (IUF) 120-hour Neural Progenitor Cell Migration Assay for Oligodendrocyte Migration (NPC2c) (AID 2284297);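 also: O4-positive oligodendrocyte migration distance divided by radial glia migration distance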
In short: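 hNPC spheres (GW 16-19 cortex), PDL/laminin, DMEM/F12 3:1 + 1% N2, 37C. Dosing day 0–5, half feed day 3, DMSO ≤0.1%. Fixed 120 h; O4 ICC + Hoechst, HCI. Readout: mean oligodendrocyte distance from sphere edge / radial glia distance.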

[13] = IUF_NPC2a_radial_glia_migration_120hr: Leibniz Research Institute for Environmental Medicine (IUF) 120-hour Neural Progenitor Cell Migration Assay for Radial Glia Migration (NPC2a) (AID 2284298)
In short: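 Hoechst-stained nuclei imaged at 120 h; algorithm maps sphere core by densest nuclei, sets migration edge at density threshold, gives radial glia migration distance (um) per well vs DMSO. hNPC spheres (0.3 mm), PDL/laminin, DMEM/F12 3:1 + 1% N2.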

[14] = IUF_NPC2a_radial_glia_migration_72hr: Leibniz Research Institute for Environmental Medicine (IUF) 72-hour Neural Progenitor Cell Migration Assay for Radial Glia Migration (NPC2a) (AID 2284299)
In short: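 Single 0.3 mm neurospheres were plated per well in N2 differentiation medium and exposed from the start of differentiation. After 72 hours, brightfield images were taken and radial glia migration from the sphere core edge was measured manually in four directions, averaged per well.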

[15] = IUF_NPC2b_neuronal_migration_120hr: Leibniz Research Institute for Environmental Medicine (IUF) 120-hour Neural Progenitor Cell Migration Assay for Neuron Migration (NPC2b) (AID 2284300)
In short: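 hNPC spheres, PDL/laminin, DMEM:F12 3:1 + 1% N2, 37C/5% CO2; 7 concentrations + solvent control (DMSO ≤0.1%), 5 d exposure, half-feed day 3. Fix 120 h, TUBB3 ICC, HCI: mean neuron migration distance ÷ glia distance.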

[16] = IUF_NPC3_neuronal_differentiation_120hr: Leibniz Research Institute for Environmental Medicine (IUF) 120-hour Neuronal Differentiation Assay (NPC3) (AID 2284301)
In short: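 Value is percent TUBB3-positive neurons among Hoechst-stained nuclei in the migration area, scored by trained CNN after 120 h differentiation. Primary hNPC spheres on poly-D-lysine/laminin, N2 medium, continuous dosing from day 0, half-refeed day 3; DMSO reference.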

[17] = IUF_NPC4_neurite_length_120hr: Leibniz Research Institute for Environmental Medicine (IUF) 120-hour Neuronal Morphology Assay for Neurite Length (NPC4) (AID 2284302)
In short: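 Neurite length, the mean in um across TUBB3-stained neurons, is derived by skeletonization of high-content images after 120 h differentiation. Compound exposure, 7 concentrations plus solvent control, ran from plating of hNPC spheres on poly-D-lysine/laminin, with medium half-replaced on day 3.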

[18] = IUF_NPC5_oligodendrocyte_differentiation_120hr: Leibniz Research Institute for Environmental Medicine (IUF) 120-hour Oligodendrocyte Differentiation Assay (NPC5) (AID 2284304; active = hit-call score of the fitted dose curve at least 0.9, where 1 is the maximum;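 also: primary human fetal neural progenitor spheres plated to migrate and differentiate; share of O4-positive cells among Hoechst nuclei found by CNN image analysis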)
In short: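 hNPC spheres, fetal cortex GW 16-19; PDL/laminin, DMEM:F12 3:1 + 1% N2, 37C/5% CO2; 7 concentrations + solvent control, 5 d exposure, half-change day 3. Readout: %O4+ of Hoechst+ nuclei in migration area, CNN classification; DMSO baseline.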

[19] = IUF_NPC4_neurite_area_120hr: Leibniz Research Institute for Environmental Medicine (IUF) 120-hour Neuronal Morphology Assay for Neurite Area (NPC4) (AID 2284305; active = hit-call score of the fitted dose curve at least 0.9, where 1 is the maximum)
In short: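 Neurite area (pixels, nuclei excluded) of TUBB3-positive neurons from hNPC spheres differentiating 5 days under continuous exposure at 37 C, 5% CO2. High-content imaging; loss of signal versus DMSO control across 7 concentrations.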

[20] = IUF_NPC2-5_cytotoxicity_72hr: Cytotoxicity Assessment at 72 hours in the Leibniz Research Institute for Environmental Medicine (IUF) Neural Progenitor Cell Migration and Differentiation Assay for Cytotoxicity (NPC2-5) (AID 2284306; active = hit-call score of the fitted dose curve at least 0.9, where 1 is the maximum;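 also: LDH release into supernatant measured by resorufin fluorescence marking membrane damage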)
In short: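 Membrane-integrity cytotoxicity at 72 h, read as LDH-driven resorufin fluorescence in supernatant. hNPC spheres from fetal cortex differentiate on coated plates in N2 medium, 37C, 5% CO2; seven serial compound concentrations plus solvent control (DMSO ≤0.1%).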

Measured: AC50

Chain of E-selectin (Homo sapiens) (P16581 whole entry, looked up): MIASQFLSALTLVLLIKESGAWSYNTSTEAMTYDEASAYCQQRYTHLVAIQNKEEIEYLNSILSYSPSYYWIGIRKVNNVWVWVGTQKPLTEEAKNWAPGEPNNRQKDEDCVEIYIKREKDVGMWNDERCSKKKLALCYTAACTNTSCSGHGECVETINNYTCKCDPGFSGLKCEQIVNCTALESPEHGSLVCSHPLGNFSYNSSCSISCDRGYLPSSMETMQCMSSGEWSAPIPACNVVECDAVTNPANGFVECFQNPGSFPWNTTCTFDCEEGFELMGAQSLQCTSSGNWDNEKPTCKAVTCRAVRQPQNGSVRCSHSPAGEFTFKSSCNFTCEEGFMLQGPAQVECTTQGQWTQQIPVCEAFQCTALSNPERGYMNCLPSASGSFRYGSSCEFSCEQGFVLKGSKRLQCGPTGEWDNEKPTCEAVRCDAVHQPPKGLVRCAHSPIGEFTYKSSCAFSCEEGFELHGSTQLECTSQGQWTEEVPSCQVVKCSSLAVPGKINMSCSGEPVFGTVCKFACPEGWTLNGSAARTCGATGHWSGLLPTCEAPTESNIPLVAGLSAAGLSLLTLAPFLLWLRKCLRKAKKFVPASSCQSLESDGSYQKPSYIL

Cn1cnc([N+](=O)[O-])c1Sc1ncnc2nc[nH]c12
inactive: [1] | [2] | [3] | [4] | [6] | [9] | [10] | [11]
active: [2] 16.4 µM | [5] 2.5 µM and 9.29 µM | [7] 14.7 µM and 8.87 µM | [8] 12.6 µM

O=P(OC(CCl)CCl)(OC(CCl)CCl)OC(CCl)CCl
active: [13] 5.38 µM | [18] 4.15 µM
inactive: [12] | [14] | [15] | [16] | [17] | [19] | [20]
